# From PubChem BioAssay (Tox21)
# Several values for one entry are separate records, joined by “and”; a condition that tells them apart may be missing. Equal entries are not always repeated. Results filed as inconclusive are left out. A call without a number means that no potency is given here. Unmarked numbers belong to inactive results. Activity calls are given as the source filed them. Unless noted, the call rests on the fitted dose curve.
# Test system: not listed separately
# Experiment: qHTS assay to identify small molecule agonists of the estrogen related receptor signaling pathway with the pleiotropic PPARgamma coactivator (PGC) from Tox21 10K library (AID 1224842; active means well fitted activation curve with a large enough effect in the repeat runs; further: nearly all actives have a fitted effect of over 15% in size)
# Details: PGC/ERR reporter cell line, luciferase ONE-Glo, 18 h; series mostly up to 92.4 µM; activation: at the top concentration
# Outline: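 PGC/ERR reporter cells (NTP line) were seeded 2,000 per well, rested 6 h at 37 C/5% CO2, then pin-dosed with compounds in DMSO for 18 h at 37 C; luciferase read by One-Glo luminescence after 30 min at room temperature.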
SMILES,outcome,activation [%]
CNC(=O)Oc1ccccc1OC(C)C,inactive,–
CN(N=O)c1ccccc1,inactive,–
BrCCBr,inactive,–
O=[N+]([O-])c1ccc(Oc2ccc(Cl)cc2Cl)cc1,inactive,–
CON(C)C(=O)Nc1ccc(Cl)c(Cl)c1,–,2.88
CC(C)(C)OOC(C)(C)C,inactive,–
CCOC(=O)c1ccccc1C(=O)OCC,inactive,–
CCC(C)(CC)c1cc(NC(=O)c2c(OC)cccc2OC)on1,inactive,–
Nc1ccccc1C(=O)O,inactive,–
COC(=O)c1ccccc1N,inactive,–
COC(=O)NS(=O)(=O)c1ccc(N)cc1,inactive,–
CCC[CH2][Sn]([Cl])([Cl])[Cl],inactive,–
CCc1cccc(C)c1N(C(=O)CCl)C(C)COC (stereo not drawn),inactive,–
Cn1cc(-c2ccccc2)c(=O)c(-c2cccc(C(F)(F)F)c2)c1,inactive,–
CN=C=S,inactive,–
CCCCOC(=O)c1ccccc1C(=O)OCCCC,inactive,–
CC(=O)C=C(C)C,inactive,–

# Biological target: Thyrotropin receptor (Homo sapiens) (UniProt P16473)
# Experiment: qHTS assay to identify small molecule agonists of the thyroid stimulating hormone receptor (TSHR) signaling pathway (AID 1224843); further: nearly all actives have a fitted effect of over 45% in size; further: potency means the concentration at half of the fitted maximal effect
# Details: TSHR-HEK293 cells, cAMP HTRF, agonist mode, 30 min; series mostly up to 92.4 µM; activation: at the top concentration
# Outline: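 Compounds are titrated over 15 concentrations, in triplicate, onto TSHR-HEK293 cells seeded at 800/well. Plates sit 30 min at room temperature before cAMP-d2 and anti-cAMP cryptate are added; signal is read after a further hour.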
# Chain of Thyrotropin receptor (Homo sapiens) (P16473 whole entry, looked up): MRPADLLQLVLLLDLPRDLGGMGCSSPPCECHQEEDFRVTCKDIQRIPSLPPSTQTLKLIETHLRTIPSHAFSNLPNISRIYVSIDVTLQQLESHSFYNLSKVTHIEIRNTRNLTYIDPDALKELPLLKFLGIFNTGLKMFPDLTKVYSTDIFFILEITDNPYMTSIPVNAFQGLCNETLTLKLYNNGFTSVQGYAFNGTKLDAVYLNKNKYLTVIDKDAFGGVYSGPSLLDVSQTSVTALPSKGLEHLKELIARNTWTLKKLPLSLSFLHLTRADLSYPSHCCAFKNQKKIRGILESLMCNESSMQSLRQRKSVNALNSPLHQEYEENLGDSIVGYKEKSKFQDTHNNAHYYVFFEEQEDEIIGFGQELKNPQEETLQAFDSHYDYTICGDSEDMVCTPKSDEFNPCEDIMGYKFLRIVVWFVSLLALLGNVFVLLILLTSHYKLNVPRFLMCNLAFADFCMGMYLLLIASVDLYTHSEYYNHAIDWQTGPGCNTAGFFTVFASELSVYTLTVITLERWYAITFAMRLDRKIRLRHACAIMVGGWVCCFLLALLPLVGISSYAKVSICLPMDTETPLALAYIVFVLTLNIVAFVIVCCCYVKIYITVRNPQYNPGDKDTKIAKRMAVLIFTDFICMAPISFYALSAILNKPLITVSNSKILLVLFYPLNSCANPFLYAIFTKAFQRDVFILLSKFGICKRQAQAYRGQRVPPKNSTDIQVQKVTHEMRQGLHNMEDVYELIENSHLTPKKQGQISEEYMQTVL
SMILES,Potency,activation
CNC(=O)Oc1ccccc1OC(C)C,inactive,–
CN(N=O)c1ccccc1,inactive,–
C1CN2CCN1CC2,inactive,–
CCCN(CCC)c1c([N+](=O)[O-])cc(C(F)(F)F)cc1[N+](=O)[O-],10.8 µM (active) and 12.2 µM (active),–
CC(C)C#N,inactive,–
C=CCO,inactive,–
NCCc1ccc(O)cc1,inactive,–
C1CC2OC2CC1C1CO1 (stereo not drawn),inactive,–
c1ccc(OP(Oc2ccccc2)Oc2ccccc2)cc1,inactive,–
CCCN(CCC)N=O,inactive,–
C[C@]12CC[C@H]3[C@@H](CC[C@@]45O[C@@H]4C(O)=C(C#N)C[C@]35C)[C@@H]1CC[C@@H]2O,–,-2.99% [at 42.5 µM]
CN(C)[C@@H]1C(=O)C(C(N)=O)=C(O)[C@@]2(O)C(=O)C3=C(O)c4c(O)cccc4[C@@](C)(O)[C@H]3C[C@@H]12,inactive,–
O=NN1CCCCCCC1,inactive,–
c1cc2c3c(cccc3c1)CC2,inactive,–
O=c1n(Cl)c(=O)n(Cl)c(=O)n1Cl,inactive,–
Cc1ccc(N)cc1Cl,inactive,–
COC(=O)c1ccccc1N,inactive,–
ClCc1cccnc1,inactive,–
COC(=O)NC(=S)Nc1ccccc1NC(=S)NC(=O)OC,inactive,–
Cc1cc(Cl)ccc1O,inactive,–
NCC(O)c1ccc(O)cc1 (stereo not drawn),inactive,–
CN1C(=O)CN=C(c2ccccc2)c2cc(Cl)ccc21,inactive,–
Cn1cc(-c2ccccc2)c(=O)c(-c2cccc(C(F)(F)F)c2)c1,inactive,–
CN=C=S,–,0.789%

# Test system: not listed separately
# Experiment: qHTS assay to identify small molecule agonists of the hypoxia (HIF-1) signaling pathway - cell viability counter screen (AID 1224844); further: nearly all actives have a fitted effect of over 50% in size
# Details: HRE-bla ME-180 viability, CellTiter-Glo luminescence, 17 h; series mostly up to 76.8 µM; activity change, negative = cytotoxicity: at the top concentration
# Outline: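 In this counter screen, HRE-bla ME-180 cell viability after 17 hrs of compound exposure at 37C was read by CellTiter-Glo luminescence, multiplexed with the beta-lactamase reporter measurement.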
SMILES,Potency,"activity change, negative = cytotoxicity"
CNC(=O)Oc1ccccc1OC(C)C,inactive,–
CN(N=O)c1ccccc1,inactive,–
C1CN2CCN1CC2,inactive,–
CCCN(CCC)c1c([N+](=O)[O-])cc(C(F)(F)F)cc1[N+](=O)[O-],inactive,–
CC(C)C#N,inactive,–
BrCCBr,inactive,–
C=CCO,inactive,–
O=[N+]([O-])c1ccc(Oc2ccc(Cl)cc2Cl)cc1,–,6.13%
NCCc1ccc(O)cc1,–,2.06% [at 35.3 µM]
CON(C)C(=O)Nc1ccc(Cl)c(Cl)c1,inactive,–
C1CC2OC2CC1C1CO1 (stereo not drawn),inactive,–
c1ccc(OP(Oc2ccccc2)Oc2ccccc2)cc1,inactive,–
CC(C)(C)OOC(C)(C)C,inactive,–
CCCN(CCC)N=O,inactive,–
C[C@]12CC[C@H]3[C@@H](CC[C@@]45O[C@@H]4C(O)=C(C#N)C[C@]35C)[C@@H]1CC[C@@H]2O,inactive,–
CN(C)[C@@H]1C(=O)C(C(N)=O)=C(O)[C@@]2(O)C(=O)C3=C(O)c4c(O)cccc4[C@@](C)(O)[C@H]3C[C@@H]12,inactive,–
O=NN1CCCCCCC1,inactive,–
CCOC(=O)c1ccccc1C(=O)OCC,inactive,–

SMILES,Potency,"activity change, negative = cytotoxicity"
c1cc2c3c(cccc3c1)CC2,inactive,–
O=c1n(Cl)c(=O)n(Cl)c(=O)n1Cl,inactive,–
CCC(C)(CC)c1cc(NC(=O)c2c(OC)cccc2OC)on1,inactive,–
Cc1ccc(N)cc1Cl,inactive,–
Nc1ccccc1C(=O)O,inactive,–
COC(=O)c1ccccc1N,inactive,–
ClCc1cccnc1,inactive,–
COC(=O)NC(=S)Nc1ccccc1NC(=S)NC(=O)OC,inactive,–
COC(=O)NS(=O)(=O)c1ccc(N)cc1,inactive,–
CCC[CH2][Sn]([Cl])([Cl])[Cl],–,12.6%
Cc1cc(Cl)ccc1O,inactive,–
NCC(O)c1ccc(O)cc1 (stereo not drawn),inactive,–
CN1C(=O)CN=C(c2ccccc2)c2cc(Cl)ccc21,–,-2.66% [at 35.3 µM]
CCc1cccc(C)c1N(C(=O)CCl)C(C)COC (stereo not drawn),inactive,–
Cn1cc(-c2ccccc2)c(=O)c(-c2cccc(C(F)(F)F)c2)c1,inactive,–
CN=C=S,inactive,–
CCCCOC(=O)c1ccccc1C(=O)OCCCC,inactive,–
CC(=O)C=C(C)C,inactive,–

# Test system: not listed separately
# Experiment: qHTS assay to identify small molecule agonists of H2AX (AID 1224845; active means well fitted activation curve with a large enough effect in the signal ratio in the repeat runs, not every such curve was filed as active; the % refers to the signal ratio)
# Details: CHO-K1 phospho-H2AX Ser139 HTRF, 3 h; series mostly up to 154 µM; activation (H2AX phosphorylation): at the top concentration
# Outline: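 Wild-type CHO-K1 cells plated overnight, then exposed 3 hr at 37C to compounds at 15 concentrations (0.76% DMSO). Lysed, then HTRF anti-pH2AX(S139)-cryptate/anti-H2AX-d2 detection after 24 hr at room temperature; emissions 665 and 620 nm.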
SMILES,Potency,activation (H2AX phosphorylation)
CNC(=O)Oc1ccccc1OC(C)C,inactive,–
CN(N=O)c1ccccc1,inactive,–
C1CN2CCN1CC2,inactive,–
CCCN(CCC)c1c([N+](=O)[O-])cc(C(F)(F)F)cc1[N+](=O)[O-],inactive,–
CC(C)C#N,inactive,–
BrCCBr,inactive,–
C=CCO,inactive,–
O=[N+]([O-])c1ccc(Oc2ccc(Cl)cc2Cl)cc1,–,-2.59%
NCCc1ccc(O)cc1,inactive,–
CON(C)C(=O)Nc1ccc(Cl)c(Cl)c1,inactive,–
C1CC2OC2CC1C1CO1 (stereo not drawn),inactive,–
c1ccc(OP(Oc2ccccc2)Oc2ccccc2)cc1,inactive,–
CC(C)(C)OOC(C)(C)C,inactive,–
CCCN(CCC)N=O,inactive,–
C[C@]12CC[C@H]3[C@@H](CC[C@@]45O[C@@H]4C(O)=C(C#N)C[C@]35C)[C@@H]1CC[C@@H]2O,inactive,–
CN(C)[C@@H]1C(=O)C(C(N)=O)=C(O)[C@@]2(O)C(=O)C3=C(O)c4c(O)cccc4[C@@](C)(O)[C@H]3C[C@@H]12,–,0.212%
O=NN1CCCCCCC1,inactive,–
CCOC(=O)c1ccccc1C(=O)OCC,inactive,–

SMILES,Potency,activation (H2AX phosphorylation)
c1cc2c3c(cccc3c1)CC2,–,4.33%
O=c1n(Cl)c(=O)n(Cl)c(=O)n1Cl,inactive,–
CCC(C)(CC)c1cc(NC(=O)c2c(OC)cccc2OC)on1,inactive,–
Cc1ccc(N)cc1Cl,inactive,–
Nc1ccccc1C(=O)O,inactive,–
COC(=O)c1ccccc1N,inactive,–
ClCc1cccnc1,inactive,–
COC(=O)NC(=S)Nc1ccccc1NC(=S)NC(=O)OC,inactive,–
COC(=O)NS(=O)(=O)c1ccc(N)cc1,inactive,–
CCC[CH2][Sn]([Cl])([Cl])[Cl],inactive,–
Cc1cc(Cl)ccc1O,inactive,–
NCC(O)c1ccc(O)cc1 (stereo not drawn),inactive,–
CN1C(=O)CN=C(c2ccccc2)c2cc(Cl)ccc21,–,3.78% [at 70.9 µM]
CCc1cccc(C)c1N(C(=O)CCl)C(C)COC (stereo not drawn),inactive,–
Cn1cc(-c2ccccc2)c(=O)c(-c2cccc(C(F)(F)F)c2)c1,inactive,–
CN=C=S,inactive,–
CCCCOC(=O)c1ccccc1C(=O)OCCCC,inactive,–
CC(=O)C=C(C)C,inactive,–
